Bioassay records (PubChem)
SARS PLP yeast: qHTS of Yeast-based Assay for SARS-CoV PLP; S. cerevisiae expressing SARS-CoV PLpro, growth rescue; Potency, µM (highest dose often 32.9 µM), for inactives: at the highest dose activity, positive = growth rescue, hits mostly activators; actives 0.19% (n = 330,000); note: potency is the fitted concentration of half-maximal effect; 0% is about no effect; nearly all actives have a fitted effect of over 55% in size
TbPYK inhibitor: qHTS of Trypanosoma Brucei Inhibitors. pyruvate kinase (Trypanosoma brucei), Q57TT1. TbPYK enzyme, Kinase-Glo Plus ATP luminescence, 45 min. Potency, µM (top dose mostly 76.8 µM), for inactives: at the highest dose activity, negative = inhibition, most hits filed as inhibitors. actives 0.12% (n = 410,000); active = well fitted curve in the direction sought with a large enough effect; inconclusive = small, poorly fitted or top-dose-only effect, or another doubt; inactive = no such curve, though single readings can be large; an effect the other way counts as inactive or inconclusive; note: potency is the fitted concentration of half-maximal effect; % is set by controls: 0 for no effect and ±100 for the full control effect; nearly all actives have a fitted effect of over 50% in size
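Readout: single end-point luminescence (Kinase-Glo Plus, 10 min). Reaction conditions were TbPYK/substrate plus 130 uM ADP, 45 min at RT, pH 7.2 TEA buffer. No-enzyme wells served as controls, and data were normalized before concentration-response fitting.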
LmPK inhibitor: qHTS Assay for Inhibitors of Leishmania Mexicana Pyruvate Kinase (LmPK); AID 1721, 2009; Potency, µM (highest dose often 57.5 µM), for inactives: at the highest dose activity change, negative = inhibition, usual class: inhibitors; actives 0.37% (n = 290,000); purified LmPK, Kinase-Glo ATP luminescence, 1 h; active = well fitted curve in the direction sought with a large enough effect; inconclusive = small, poorly fitted or top-dose-only effect, or another doubt; inactive = no such curve, though single readings can be large; an effect the other way counts as inactive or inconclusive; note: potency is the fitted concentration of half-maximal effect; % is set by controls: 0 for no effect and ±100 for the full control effect
Target sequence (Q27686 whole entry, looked up): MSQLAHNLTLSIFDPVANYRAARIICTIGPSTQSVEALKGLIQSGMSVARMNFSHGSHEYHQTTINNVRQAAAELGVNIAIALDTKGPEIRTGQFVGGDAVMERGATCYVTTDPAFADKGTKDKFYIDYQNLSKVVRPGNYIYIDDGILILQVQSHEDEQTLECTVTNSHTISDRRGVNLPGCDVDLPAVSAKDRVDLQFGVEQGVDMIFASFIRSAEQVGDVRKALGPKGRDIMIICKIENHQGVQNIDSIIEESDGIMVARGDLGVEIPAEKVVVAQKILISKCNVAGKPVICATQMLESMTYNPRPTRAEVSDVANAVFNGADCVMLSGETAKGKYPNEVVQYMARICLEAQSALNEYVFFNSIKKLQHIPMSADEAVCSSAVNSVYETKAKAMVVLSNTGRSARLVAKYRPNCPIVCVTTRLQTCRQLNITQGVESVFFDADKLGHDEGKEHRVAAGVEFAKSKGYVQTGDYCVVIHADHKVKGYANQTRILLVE
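0.1 nM LmPK, 0.5 mM PEP, 0.1 mM ADP; 50 mM imidazole pH 7.2, 7 mM MgCl2, 50 mM KCl; 1 h RT. Kinase-Glo luminescence readout, normalized to no-enzyme (full inhibition) and uninhibited wells.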
CHX counter: Cycloheximide Counterscreen for Small Molecule Inhibitors of Shiga Toxin; AID 2314, 2010; actives 12% (n = 300,000); cell reporter, cycloheximide protein synthesis inhibition counterscreen; max response, %; in the data active = max response mostly above about 13%, no sharp cut-off; inactive = mostly below about 14%; note: read at 38.3 µM for the half of the compounds with a filed dose; 0% is about no effect
Shiga inhibitor: A qHTS for Small Molecule Inhibitors of Shiga Toxin | inhibition, % at 38.7 µM | actives 9.2% (n = 290,000) | Vero cells, Shiga toxin protein synthesis inhibition reporter | AID 2315, 2010; in the data active = inhibition mostly above about 28%, no sharp cut-off; inactive = mostly below about 43%; note: 0% is about no effect
NS1 inh: qHTS Assay for Inhibitors of Influenza NS1 Protein Function | Potency, µM (titrated, usually from 46.1 µM), for inactives: at the top dose activity, positive = more growth | actives 0.4% (n = 270,000) | AID 2326, 2010; note: potency is the fitted concentration of half-maximal effect; actives are rising curves; nearly all actives have a fitted effect of over 50% in size
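Compounds were scored for reversing the slow growth caused by influenza A NS1 in S. cerevisiae, measured by optical density at 600 nm. Assay medium contained 2% galactose at pH 6.0; NS1-free yeast of the same strain were the positive control.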
An asterisk follows results filed as active; ? = inconclusive; · = not tested or not shown; [ ] = another dose, or the depositor's remark. Only a selection was taken, and hits are over-represented in it overall. Unless noted, calls come from the whole dose curve.

SMILES	SARS PLP yeast	TbPYK inhibitor	LmPK inhibitor	CHX counter	Shiga inhibitor	NS1 inh
COc1cc(OC)c(NC(=O)c2c3c(nc4ccccc24)C(=O)N(C2CCCCC2)C3)cc1Cl	·	-7%	·	·	·	·
CCOc1ccc(C(=O)COC(=O)c2cc(=O)[nH]c3ccccc23)cc1	0%	-1%	·	·	·	·
c1ccc(-c2ccc(-c3nccc4ccccc34)[nH]2)cc1	-6%	·	25µM*	29*	14	-70%
O=C(O)c1cc(N2CCCCC2)ccn1	·	-5%	·	·	·	·
O=C(CN1C(=O)C2C3C=CC(C3)C2C1=O)OCC(=O)c1ccccc1 (stereo not drawn)	6%	6%	-3%	21*	37*	21%
CCCCNC(=O)C[C@@H]1C[C@@]2(C(=O)OC)CCCCC=C2N(CCC2=CCCCC2)C1=O	·	5%	·	·	·	·
Oc1c(N=Nc2ccccc2)sc2ccccc12	-2%	-6%	?	40*	61*	-50%
Clc1cccc(-c2nc(-c3ccccn3)no2)c1	-6%	-23%	10µM*	16	16	-15%
Clc1cnc(N/N=C/c2ccncc2)c(Cl)c1	0%	-4%	3%	16*	49*	-10%
Cc1cccc(N(C)c2cc(-c3ccc(F)cc3)nc3ccnn23)c1	·	-9%	·	·	·	·
COc1ccccc1NS(=O)(=O)c1ccc(C(=O)NCC2(N(C)C)CCCCC2)cc1	0%	-15%	·	·	·	·
O=C(NCc1ccncc1)Nc1ccc2c(c1)OCO2	1%	-2%	-1%	26*	41*	5%
CC1(C(=O)Nc2cccc3cccnc23)CCN1C(=O)Cc1ccc(Cl)cc1Cl (stereo not drawn)	·	2%	·	·	·	·
COc1ccc(-n2c(C)cc(C(=O)Cn3nc(C(=O)O)c4ccccc4c3=O)c2C)cc1	13%	-11%	6%	26*	34*	17%
CC1=NN(C(=O)c2ccco2)C(O)(c2ccccc2)C1 (stereo not drawn)	-1%	2%	0%	45*	80*	0%
CC1CCN(C(=O)CCc2nnc(-c3ccccc3)o2)CC1	?	1%	-6%	43*	97*	1%
Cc1ccccc1NC(=O)COC(=O)c1cc(S(=O)(=O)N2CCOCC2)ccc1C	-3%	2%	·	·	·	·
CCCn1nnc(NC(=O)c2ccc(Cl)cc2Cl)n1	-3%	0%	-8%	45*	113*	7%
CCOc1ccc(NC(=O)CSc2oc(-c3cccs3)nc2S(=O)(=O)c2ccc(C)cc2)cc1	·	1%	·	·	·	·
CCN(CC)S(=O)(=O)c1ccc(C(=O)NC2=NCCS2)cc1	-3%	2%	-1%	-4	-4	0%
Cc1ccc(C2=NNC(C(O)C(O)C(O)CO)S2)cc1 (stereo not drawn)	1%	-12%	0%	57*	61*	5%
O=C(COc1ccccc1)Nc1ccccc1NS(=O)(=O)c1cccs1	3%	-2%	1%	-2	17	-48%
COc1ccc(Nc2nc(N)nc(CSc3nnc(C)s3)n2)cc1	-4%	-6%	-3%	29*	56*	-5%
CCN(C(=O)CCS(=O)(=O)c1cc2[nH]c(=O)c(=O)[nH]c2cc1C)c1ccccc1	·	2%[15.4 µM]	·	·	·	·
O=C(Nc1ccc(SC(F)F)cc1)c1ccc(F)cc1	-1%	-2%	-3%	37*	145*	1%
CCC(C)c1ccc(NC(=O)CSc2nncn2N)cc1 (stereo not drawn)	-7%	0%	6%	26	35	7%
O=c1c2ccccc2cnn1Cc1cccc(Br)c1	-1%	-4%	8%	11	13	-6%
COc1ccccc1NS(=O)(=O)c1cccc(C(=O)NCC(c2cccs2)N(C)C)c1 (stereo not drawn)	·	-10%	·	·	·	·
O=C(CO)NCCCOc1cccc(CN2CCCCC2)c1	·	-7%	·	·	·	·
CC(=O)CSc1cc(-c2ccccc2)nc2ncnn12	0%	0%	2%	-3	-7	1%
